Data on 29 compounds can be found in PubChem BioAssay.

Where “and” joins values, the source holds several entries; their conditions need not be identical. Equal values may be shown once. Calls of active or inactive are those of the source.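 The calls were made as follows: active = mean z-score across replicates of 1.96 or higher in either the MELAS or the Rieske mutant cell line; inactive = the rest.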

The first assay can be described thus: survival rescue of mitochondrial mutant cells in low glucose, primary screen, MELAS cybrids, Rieske KO mouse fibroblasts, CellTiter-Glo (AID 1508586).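 Also: test concentration not given here; z relative to plate mean and SD of compound and empty wells.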 Conditions: MELAS cybrid survival, CellTiter-Glo 48 h, stronger effect = higher value. In general terms: ATP-based viability assays read luminescence as a measure of living cells.
On to `Cc1cn[nH]c1`, for which the z-score was 0.667 (inactive). On the same count and under the same terms, the figure for `COc1ccc2cc3[n+](cc2c1OC)CCc1cc2c(cc1-3)OCO2` is 0.0209 (inactive).

Take `C#C[C@]1(O)CC[C@H]2[C@@H]3CCc4cc(O)ccc4[C@H]3CC[C@@]21C`: the z-score was 1.16 (inactive). Same read-out and setting: the figure for `O=c1c(O)c(-c2ccc(O)c(O)c2)oc2cc(O)cc(O)c12` is -0.4 (inactive) and -0.42 (inactive); for `COC1=C(OC)C(=O)C(CCCCCCCCCCO)=C(C)C1=O` it is -0.358 (inactive) and -0.43 (inactive) and 0.294 (inactive); for `Cc1[nH]c(=O)c(C#N)cc1-c1ccncc1` it is -0.327 (inactive) and 0.548 (inactive) and 0.108 (inactive). Consider `COc1cc2c(N3CCN(C(=O)Nc4ccc(OC(C)C)cc4)CC3)ncnc2cc1OCCCN1CCCCC1`, for which the z-score was -0.531 (inactive). Same read-out and setting: the result for `CCCN(CCC)C(=O)C(CCC(=O)O)NC(=O)c1ccccc1` (configuration not stated) reads -1.04 (inactive); that for `Oc1ccc(OCc2ccccc2)cc1`, -0.263 (inactive) and 1.74 (inactive). `COC(=O)Nc1nc2ccc(Sc3ccccc3)cc2[nH]1`: the z-score was 1.35 (inactive) and -2.36 (inactive) and -2.06 (inactive). On the same count and under the same terms, the result for `CC(=O)O[C@]1(C(C)=O)CC[C@H]2[C@@H]3C=C(Cl)C4=CC(=O)[C@@H]5C[C@@H]5[C@]4(C)[C@H]3CC[C@@]21C` reads -0.4 (inactive); that for `CO[C@@H]1[C@@H](OC(N)=O)[C@@H](O)[C@H](Oc2ccc3c(O)c(NC(=O)c4ccc(O)c(CC=C(C)C)c4)c(=O)oc3c2C)OC1(C)C`, 0.0759 (inactive). For `CCOc1cc(N)c(Cl)cc1C(=O)NCC1CN(Cc2ccc(F)cc2)CCO1` (configuration not stated), the z-score is -0.303 (inactive). For `Cc1ccc(S(=O)(=O)NC(=O)NN2CC3CCCC3C2)cc1` (configuration not stated), the z-score was -0.361 (inactive) and -0.892 (inactive) and 0.121 (inactive).

In the case of `CN(Cc1cc(Br)cc(Br)c1N)C1CCCCC1`, the z-score was -0.2 (inactive) and -0.238 (inactive) and -0.0697 (inactive). Still for that read-out and setting: the result for `COC(=O)Nc1nc2ccc(C(=O)c3cccs3)cc2[nH]1` reads -0.757 (inactive) and 1.39 (inactive) and -3.68 (inactive); that for `Cn1c(=O)c2c(ncn2C)n(C)c1=O`, 0.603 (inactive); that for `CN(Cc1cnc2nc(N)nc(N)c2n1)c1ccc(C(=O)N[C@@H](CCC(=O)O)C(=O)O)cc1`, 1.68 (inactive).

Still in this assay, the particulars now being: Rieske KO mouse fibroblast survival, CellTiter-Glo 72 h.
As for `COc1cc(OC)c(C(=O)CCCN2CCCC2)c(OC)c1`, the z-score was -0.346 and 0.199. Consider `CC(C)[C@H](N)C(=O)OCCOCn1cnc2c(=O)[nH]c(N)nc21`, for which the z-score is 0.16 and -0.416. As to `O=C(NCCO[N+](=O)[O-])c1cccnc1`, the z-score was -0.979 and 0.348 and 0.117. For `Cn1c(NCCN(CCO)CCCc2ccc([N+](=O)[O-])cc2)cc(=O)n(C)c1=O`, the z-score is 0.302 and -0.676. On to `CCN1CCN(C(=O)N[C@@H](C(=O)N[C@@H]2C(=O)N3C(C(=O)O)=C(CSc4nnnn4C)CS[C@H]23)c2ccc(O)cc2)C(=O)C1=O`, for which the z-score was -0.0146 and -0.684. On to `CNNCc1ccc(C(=O)NC(C)C)cc1`, for which the z-score was -1.08 and 0.362. The same measure, in the same setting: the figure for `O=C(O)/C=C/c1ccc(Cn2ccnc2)cc1` is 0.0439 and 0.14.

Consider `CCOC(=O)[C@H](CCc1ccccc1)N[C@@H](C)C(=O)N1CCC[C@H]1C(=O)O`, for which the z-score was -0.133 and -0.361.

In the case of `O=NN(CCCl)C(=O)NC1CCCCC1`, the z-score is 0.628 and -0.815.

As to `COc1ccc(C(=O)CC(=O)c2ccc(C(C)(C)C)cc2)cc1`, the z-score is 0.325 and 0.254. The same measure, in the same setting: the figure for `CN(CCOc1ccc(NS(C)(=O)=O)cc1)CCc1ccc(NS(C)(=O)=O)cc1` is -0.727 and -0.208 and -0.315; for `Cc1cn[nH]c1` it is 0.0381.

`COc1ccc2cc3[n+](cc2c1OC)CCc1cc2c(cc1-3)OCO2` returned a z-score of 0.259. For `C#C[C@]1(O)CC[C@H]2[C@@H]3CCc4cc(O)ccc4[C@H]3CC[C@@]21C`, the z-score was determined as 0.428.

For the compound `O=c1c(O)c(-c2ccc(O)c(O)c2)oc2cc(O)cc(O)c12`, the z-score was -1.01 and 0.378. On the same count and under the same terms, the figure for `COC1=C(OC)C(=O)C(CCCCCCCCCCO)=C(C)C1=O` is 0.303 and 0.0167 and -0.141; for `Cc1[nH]c(=O)c(C#N)cc1-c1ccncc1` it is 0.87 and -0.397 and -0.212; for `COc1cc2c(N3CCN(C(=O)Nc4ccc(OC(C)C)cc4)CC3)ncnc2cc1OCCCN1CCCCC1` it is 0.343. Still for that read-out and setting: the figure for `CCCN(CCC)C(=O)C(CCC(=O)O)NC(=O)c1ccccc1` (configuration not stated) is -0.386; for `Oc1ccc(OCc2ccccc2)cc1` it is 0.599 and -0.357; for `COC(=O)Nc1nc2ccc(Sc3ccccc3)cc2[nH]1` it is -0.0455 and -0.127 and 1.14.

For the compound `CC(=O)O[C@]1(C(C)=O)CC[C@H]2[C@@H]3C=C(Cl)C4=CC(=O)[C@@H]5C[C@@H]5[C@]4(C)[C@H]3CC[C@@]21C`, the z-score was -0.158.

With `CO[C@@H]1[C@@H](OC(N)=O)[C@@H](O)[C@H](Oc2ccc3c(O)c(NC(=O)c4ccc(O)c(CC=C(C)C)c4)c(=O)oc3c2C)OC1(C)C`, the z-score is -1.01. The same measure, in the same setting: the figure for `CCOc1cc(N)c(Cl)cc1C(=O)NCC1CN(Cc2ccc(F)cc2)CCO1` (configuration not stated) is -0.205; for `Cc1ccc(S(=O)(=O)NC(=O)NN2CC3CCCC3C2)cc1` (configuration not stated) it is 0.53 and -0.111 and 0.139. `CN(Cc1cc(Br)cc(Br)c1N)C1CCCCC1`: the z-score was 0.932 and -0.166 and 0.184.

On to `COC(=O)Nc1nc2ccc(C(=O)c3cccs3)cc2[nH]1`, for which the z-score was 0.709 and -0.844 and -0.416. Still for that read-out and setting: the figure for `Cn1c(=O)c2c(ncn2C)n(C)c1=O` is -0.496; for `CN(Cc1cnc2nc(N)nc(N)c2n1)c1ccc(C(=O)N[C@@H](CCC(=O)O)C(=O)O)cc1` it is -0.369.
